Source: PubChem BioAssay (NCATS)
Inconclusive results are not listed. Calls of active or inactive are those of the source. The call rests on the fitted dose curve; in most records, active means well fitted cell-killing curve with a large enough effect; inconclusive means small, poorly fitted or top-dose-only effect, or effect the other way; inactive means flat fitted curve, though single readings scatter.

Columns and labels:
Test in all cases: Primary qHTS to identify gynecologic anti-cancer compounds using libraries of approved drugs and bioactive compounds (AID 1345084); further: nearly all actives have a fitted effect of over 55% in size
C33A = details: Gynecologic cancer cell panel viability, ATPlite luminescence, 48 h; series mostly up to 57.5 µM
How it was run: (§1)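 Cell viability after 48 h drug treatment, ATPlite luminescence readout; five doses.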

CAOV3 = details: Gynecologic cancer cell panel viability, ATPlite luminescence, 48 h; series mostly up to 57.5 µM
How it was run: as §1

CASKI = details: Gynecologic cancer cell panel viability, ATPlite luminescence, 48 h; series mostly up to 57.5 µM
How it was run: as §1

Es-2 = details: Gynecologic cancer cell panel viability, ATPlite luminescence, 48 h; series mostly up to 57.5 µM
How it was run: as §1

HeLa = details: Gynecologic cancer cell panel viability, ATPlite luminescence, 48 h; series mostly up to 57.5 µM
How it was run: as §1

Hek293T = details: Gynecologic cancer cell panel viability, ATPlite luminescence, 48 h, control line for the selectivity index; series mostly up to 57.5 µM
How it was run: as §1

Measured: Potency

O=C1Nc2ccccc2C(O)(c2ccccc2)C1O (stereo not given)
inactive: all assays above

Nc1nc2c(c(N3CCNCC3)n1)CCC1=C2[C@@H]2CCCC[C@@H]2O1
inactive: all assays above

COc1cc2ncnc(Nc3ccc(O)cc3)c2cc1OC
inactive: all assays above

C=C1C[C@@]23CCC4[C@@](C)(CCC[C@@]4(C)C(=O)OC)C2CC[C@@H]1C3 (stereo not given in full)
inactive: all assays above

C[C@]12C=C[C@@]3(CCC4[C@](C)(CO)CCC[C@@]4(C)C3CC1)C2 (stereo not given in full)
inactive: all assays above

CCCC(=O)C1CCN(c2ncnc3c2CN(C(=O)c2ccc(-c4ccccc4)cc2)CC3)CC1
inactive: all assays above

CC1=C(C(=O)O)/C(=C/CO[C@@H]2O[C@H](COC(=O)/C=C/c3ccc(O)cc3)[C@@H](O)[C@H](O)[C@H]2O)C(O)C1 (stereo not given in full)
inactive: all assays above

COC(=O)C1=COC(OC2OC(CO)C(O)C(O)C2O)C2C1C=CC2(O)CO (stereo not given)
inactive: all assays above

CC(=O)OCC1(O)CCC2C(COC3OC(CO)C(O)C(O)C3OC(=O)/C=C/c3ccc(O)cc3)=COC(OC(=O)CC(C)C)C21 (stereo not given)
inactive: all assays above

CC1CCC2(C(=O)O)CCC3(C)C(=CCC4C5(C)CCC(O)C(C)(CO)C5CCC43C)C2C1(C)O (stereo not given)
inactive: all assays above

COc1ccc(-n2[nH]c(=O)c3[nH]c4cc(Cl)ccc4c(=O)c3c2=O)c(C)c1
inactive: all assays above

COC(=O)c1ccccc1O[C@@H]1O[C@H](CO)[C@@H](O)[C@H](O)[C@H]1O[C@@H]1O[C@@H](C)[C@H](O)[C@@H](O)[C@H]1O
inactive: all assays above

C[C@@H]1C(=O)O[C@H]2[C@H](O)C34[C@H]5C[C@@H](C(C)(C)C)C36[C@@H](OC(=O)[C@@H]6O)O[C@@]4(C(=O)O5)[C@@]12O (stereo not given in full)
inactive: all assays above

C=C(C(=O)O)C1CC(O)C2(C)CCCC(=C)C2C1 (stereo not given)
inactive: all assays above

O=C(c1cc2c(cc1F)OC(c1ccc(F)cc1)(c1ccc(Cl)cc1Cl)O2)N1CCOCC1 (stereo not given)
inactive: all assays above

C[C@H]1CC(=O)Nc2cccc(-c3cnn(C(C)(C)C)c3)c2N1
inactive: all assays above

N#C[C@@H]1CCCN1C(=O)CNC12CC3CC(CC(O)(C3)C1)C2
inactive: all assays above

CC1(c2nc3c(C(N)=O)cccc3[nH]2)CCCN1 (stereo not given)
inactive: all assays above

[N-]=[N+]=N[C@]1(CO)O[C@@H](n2ccc(=O)[nH]c2=O)[C@@H](O)[C@@H]1O
inactive: all assays above

COC(=O)C1=CO[C@@H](O[C@@H]2O[C@H](CO[C@@H]3O[C@H](COC(=O)/C=C/c4cc(OC)c(O)c(OC)c4)[C@@H](O)[C@H](O)[C@H]3O)[C@@H](O)[C@H](O)[C@H]2O)[C@@H]2C(CO)=CC[C@H]12
inactive: all assays above
